# Source: PubChem BioAssay (Tox21)
# Results filed as inconclusive are left out. Calls of active or inactive are those of the source. The call rests on the fitted dose curve; in most records, active means well fitted cell-killing curve with a large enough effect in the repeat runs; inconclusive means weak or mixed curves; inactive means flat fitted curve, though single readings scatter.
# Experiment: qHTS RealTime-Glo MT Cell Viability Assay in HepG2 cells - 16 hour (AID 1224885); further: nearly all actives have a fitted effect of over 50% in size
# Settings: RealTime-Glo luminescence; series mostly up to 76.8 µM; activity change, negative = cytotoxic: at the top concentration
# Source text: U.S. Tox21 Program National Center for Advancing Translational Sciences [NCATS] NIH Chemical Genomics Center [NCGC] U.S. Environmental Protection Agency [EPA] National Institutes of Environmental Health Sciences [NIEHS] National Toxicology Program [NTP] U.S. Food and Drug Administration [FDA] Tox21 Assay Overview: Measure of cell viability is critical in the cell-base assay. Analysis of cell viability is necessary for the characterization of cell responses to cytotoxic drugs and environmental stress. A RealTime-Glo MT Cell Viability Assay to monitor cell viability in real time of continues cell culture during 40 hours of compound treatment was used to screen Tox21 10K library compounds in HepG2 cells. The RealTime-Glo MT Cell Viability Assay is a nonlytic, homogeneous, bioluminescent method to measure cell viability in real time using a simple, plate-based method. The assay involves adding NanoLuc luciferase and a cell-permeant prosubstrate to cells in culture. Viable cells reduce the proprietary prosubstrate to generate a substrate for NanoLuc luciferase. This substrate diffuses from cells into the surrounding culture medium, where it is rapidly used by the NanoLuc Enzyme to produce a luminescent signal. The signal correlates with the number of viable cells, making the assay well suited for cytotoxicity studies.
# Tox21 Assay Protocol Summary: The mixture of HepG2 cell suspension and reagents were dispensed at 600cells/6 ul/well in 1536-well tissue culture treated black solid bottom plates using a Multidrop dispenser. After the assay plates were incubated at a 37 C/5% CO2 incubator for 5 hours, 23 nL of compounds dissolved in DMSO, positive and negative controls was transferred to the assay plate by a pintool work station. The plates were incubated at 37 C for 40 hours. The luminescence intensity were measured at 0h, 8h, 16h, 24h, 32h and 40h time points using ViewLux plate reader during compound treatment.
# On the % scale 0 is the no-effect control and ±100 the full control effect.
row,Compound,"activity change, negative = cytotoxic"
1,CC(C(=O)O)c1cccc(Oc2ccccc2)c1 (stereo not given),0.589% [at 35.3 µM] (inactive)
2,CC(=O)N[C@H]1[C@H]([C@H](O)[C@H](O)CO)OC(C(=O)O)=C[C@@H]1N=C(N)N,4.11% [at 35.3 µM] (inactive)
3,Nc1ccn([C@@H]2O[C@H](CO)[C@@H](O)[C@@H]2O)c(=O)n1,-0.0801% (inactive)
4,CC(N)C12CC3CC(CC(C3)C1)C2 (stereo not given),0.174% [at 35.3 µM] (inactive)
5,COc1cc(-c2ccc(=O)[nH]n2)ccc1OC(F)F,4.13% [at 35.3 µM] (inactive)
6,CCC(C(=O)NC(=O)NC(C)=O)c1ccccc1 (stereo not given),3.27% [at 35.3 µM] (inactive)
7,CCCCCCCCCCCCSC,3.55% (inactive)
8,Cc1ccc(C(=O)c2ccc(CC(=O)O)n2C)cc1,1.9% [at 35.3 µM] (inactive)
9,CC(=O)C1CCCCC1=O (stereo not given),2.07% (inactive)
10,CC/C=C\CCOC(C)OCC (stereo not given),3.55% [at 35.3 µM] (inactive)
11,CC(C)(C)OC(=O)c1cccc(N)c1,1.01% (inactive)
12,COc1cccc(OC)c1C(=O)N[C@@H]1C(=O)N2[C@@H]1SC(C)(C)[C@@H]2C(=O)O,-1.8% [at 35.3 µM] (inactive)
13,CCN1C=CN(C)C1C (stereo not given),2.45% (inactive)
14,CCN[C@H]1C[C@H](C)S(=O)(=O)c2sc(S(N)(=O)=O)cc21,2.28% [at 35.3 µM] (inactive)
15,CC(C)COC(=O)c1ccc(N)cc1,-0.378% [at 35.3 µM] (inactive)
16,CN(C)CCN(C)CCN(C)C,1.35% (inactive)
17,CCOC(=O)OC(C)OC1=C(C(=O)Nc2ccccn2)N(C)S(=O)(=O)c2ccccc21 (stereo not given),0.65% [at 35.3 µM] (inactive)
18,O=C(CO)[C@@H](O)[C@H](O)[C@H](O)CO,1.72% (inactive)
19,CC(C)=CCC/C(C)=C/C#N,2.25% (inactive)
20,CCC1C(=O)OCC1Cc1cncn1C (stereo not given),4.02% [at 35.3 µM] (inactive)

row,Compound,"activity change, negative = cytotoxic"
1,CC(C)(C)c1ccc(-c2ccc(C(C)(C)C)cc2)cc1,3.92% (inactive)
2,O=C(c1ccccc1)C1(O)CCCCC1,-0.277% (inactive)
3,COCCOC[C@H](CC1(C(=O)NC2CCC(C(=O)O)CC2)CCCC1)C(=O)Oc1ccc2c(c1)CCC2 (stereo not given in full),2.8% (inactive)
4,N[C@H](C(=O)O)[C@@H](O)c1ccc(O)c(O)c1,-0.0696% [at 35.3 µM] (inactive)
5,CC(COc1ccccc1)NN (stereo not given),0.518% [at 35.3 µM] (inactive)
6,CC[N+](CC)(CC(=O)Nc1c(C)cccc1C)Cc1ccccc1 (tested in a mixture with another compound),1.83% [at 35.3 µM] (inactive)
7,Cc1ncc([C@@H](CCCCCCc2ccc3c(n2)NCCC3)CC(=O)O)cn1,-0.428% (inactive)
8,OCCc1ccccn1,1.69% (inactive)
9,CC1OC1C1CCC2(C)OC2C1 (stereo not given),1.78% (inactive)
10,C=CC(=O)OCCCl,3.25% (inactive)
11,[Ca+2],1.02% (inactive)
12,CN1CCC(=C2c3ccccc3CCc3cccnc32)CC1,0.196% [at 35.3 µM] (inactive)
13,CCOC(=O)C1=NOC(c2ccccc2)(c2ccccc2)C1,-7.26% (inactive)
14,CO[Si](C)(OC)c1ccccc1,-3.41% (inactive)
15,CCC(C)(CN(C)C)OC(=O)c1ccccc1 (stereo not given),2.14% [at 35.3 µM] (inactive)
16,CN(C)[C@@H]1C(=O)C(C(=O)NCN2CCCC2)=C(O)[C@@]2(O)C(=O)C3=C(O)c4c(O)cccc4[C@@](C)(O)C3C[C@@H]12 (stereo not given in full),-3.33% [at 35.3 µM] (inactive)
17,O=C1c2ccccc2C(=O)c2cc(O)ccc21,-5.08% (inactive)
18,CC(C)C(=O)OC(=O)C(C)C,0.431% (inactive)
19,C=C(C)C(=O)OCC(O)CO (stereo not given),-1.15% [at 35.3 µM] (inactive)
20,c1ccc(CCc2ccccc2)cc1,-1.21% (inactive)
